The text below walks through data of PubChem BioAssay (Tox21).

Records with an inconclusive call do not appear. Calls of active or inactive are those of the source. Calls come from the whole dose curve; as a rule, active = well fitted cell-killing curve with a large enough effect in the repeat runs; inconclusive = weak or mixed curves, or effect the other way; inactive = no such curve, though single readings can be large or run the other way.
% is set by controls: 0 for no effect and ±100 for the full control effect.

The nature of this assay: qHTS assay to identify small molecule agonists of the farnesoid-X-receptor (FXR) signaling pathway - cell viability counter screen (AID 743218). Note: nearly all actives have a fitted effect of over 45% in size. To be noted: FXR-bla HEK293T viability, CellTiter-Glo luminescence, 16 h; series mostly up to 62.6 µM; viability change, negative = cytotoxic: at the top concentration. An excerpt: U.S. Tox21 Program National Center for Advancing Translational Sciences [NCATS] NIH Chemical Genomics Center [NCGC] U.S. Environmental Protection Agency [EPA] National Institutes of Environmental Health Sciences [NIEHS] National Toxicology Program [NTP] U.S. Food and Drug Administration [FDA] Tox21 Assay Overview: The farnesoid-X-receptor (FXR), a nuclear hormone receptor, is highly expressed in liver, intestine, kidney and adrenal cortex. Natural ligands of FXR are the bile acids (Cholic acid, Chenodeoxy cholic acid etc). FXR is an important regulator of diverse metabolic pathways, including the bile acid homeostasis, lipid and glucose metabolisms. FXR regulates the expression of target genes by binding either as a monomer or as a heterodimer with the retinoid X receptor (RXR). Numerous studies have reported that FXR exerts protective function during cholestasis, diabetes, liver regeneration, and cancer. To identify compounds that activate FXR signaling, GeneBLAzer FXR-UAS-bla HEK 293T cell line (Invitrogen, Carlsbad, CA) containing a beta-lactamase reporter gene under the control of a UAS response element was used to screen the Tox21 10K compound library. The cytotoxicity of the Tox21 compound library against the FXR-bla cell line was tested in parallel by measuring the cell viability using CellTiter-Glo assay in the same wells.
Tox21 Assay Protocol Summary: FXR-bla cells were dispensed at 5000 cells/5uL/well in 1536-well black wall/clear bottom plates using a Multidrop Combi (Thermo Fisher Scientific, Waltham, MA) dispenser. After the assay plates were incubated at 37 C and 5% CO2 for 5 h, 23 nL of compounds dissolved in DMSO, positive controls or DMSO only was transferred to the assay plate by a Pintool station (Kalypsys, San Diego, CA). The assay plates were incubated at 37C for 16 h. After 1 uL of LiveBLAzerTM B/G FRET substrate was added using a Bioraptr Flying Reagent Dispenser (FRD) workstation (Beckman Coulter, Indianapolis, IN), the plates were incubated at room temperature for 2 h, and fluorescence intensity was measured by an Envision plate reader (PerkinElmer, Shelton, CT). For cell viability readout that measures cytotoxicity, 4uL/well of CellTiter-Glo reagent was added into the assay plates using a Bioraptr FRD. After 30 min incubation at room temperature, the luminescence intensity in the plates was measured using a ViewLux plate reader (PerkinElmer).
(In general: Quantitative high-throughput screening tests each substance at several concentrations.)
`O=C1OC(=O)C2CCCCC12` (stereo not given): the “viability change, negative = cytotoxic” value is 4.3% (inactive).

`O=c1cc(CO)occ1O`: the “viability change, negative = cytotoxic” value was 15.8% (inactive).

For the molecule `O=C(O)CCCc1ccccc1`, the “viability change, negative = cytotoxic” value was 17.7% (inactive).

For `CC(=O)c1ccccc1O`, the “viability change, negative = cytotoxic” value was -1.09% (inactive).

With `C[N+](C)(C)CCCCCC[N+](C)(C)C`, the “viability change, negative = cytotoxic” value was 22.1% (inactive).

Take `CCOC(=O)c1cccc(N)c1`: the “viability change, negative = cytotoxic” value was 16.6% (inactive).

`NS(=O)(=O)c1cc(C(=O)NN2C[C@H]3[C@H]4CCC(C4)[C@H]3C2)ccc1Cl`: the “viability change, negative = cytotoxic” value is 1.31% (inactive).

`N[C@H](C(=O)O)c1ccc(O)cc1`: the “viability change, negative = cytotoxic” value was 16.9% [at 29.1 µM] (inactive).

Take `CC(C)(C)c1ccc(O)c(O)c1`: the “viability change, negative = cytotoxic” value was -22.5% [at 81.1 µM] (inactive).

In the case of `O=S(O)CO`, the “viability change, negative = cytotoxic” value is 18.3% (inactive).

With `OC[C@]1(O)OC[C@@H](O)[C@H](O)[C@@H]1O`, the Potency result was “inactive”.

Turning to `NC(=O)COCCN1CCN(C(c2ccccc2)c2ccc(Cl)cc2)CC1` (stereo not given), the “viability change, negative = cytotoxic” value was 0.255% (inactive).

On to `O=c1n(CCO)c(=O)n(CCO)c(=O)n1CCO`, for which the Potency entry is “inactive”.

As to `CCn1nc(C(=O)O)c(=O)c2cc3c(cc21)OCO3`, the “viability change, negative = cytotoxic” value is 8.97% (inactive).

Take `O=[N+]([O-])c1ccc(F)cc1F`: the “viability change, negative = cytotoxic” value was 12% [at 81.1 µM] (inactive).

Turning to `O=c1[nH]c(=O)n([C@H]2C[C@H](O)[C@@H](CO)O2)cc1I`, the “viability change, negative = cytotoxic” value was 9.61% (inactive).

Turning to `CC(C)(O)C(=O)c1ccccc1`, the “viability change, negative = cytotoxic” value is 3.16% (inactive).

Regarding `O=C1CCCCCCCCCCCN1`, the Potency result is “inactive”.

With `CCCCOCCOCCOCCCC`, the “viability change, negative = cytotoxic” value was -1.11% (inactive).

As to `CCCCCSCCCCC`, the “viability change, negative = cytotoxic” value is 25.2% (inactive).

Take `O=C[C@H](O)[C@@H](O)[C@H](O)[C@H](O)CO`: the “viability change, negative = cytotoxic” value was 30.7% (inactive).

For the molecule `NS(=O)(=O)c1cc2c(cc1Cl)NC(C1CC3C=CC1C3)NS2(=O)=O` (stereo not given), the “viability change, negative = cytotoxic” value is 0.774% (inactive).

In the case of `Cn1cc(S(C)=O)c(=O)c2ccc(F)cc21` (stereo not given), the “viability change, negative = cytotoxic” value was 0.485% (inactive).

For the molecule `CN(C(=O)c1c(O)c2ccccc2n(C)c1=O)c1ccccc1`, the “viability change, negative = cytotoxic” value is 4.41% (inactive).

`CCOC(=O)c1ccc(C)cc1`: the “viability change, negative = cytotoxic” value is -7.97% (inactive).

For `CCOC(=O)[C@H](CCc1ccccc1)N[C@@H](C)C(=O)N1[C@H](C(=O)O)C[C@@H]2CCC[C@@H]21`, the “viability change, negative = cytotoxic” value was 0.041% (inactive).

Consider `CC(C)(CC(=O)O)C(=O)O`, for which the “viability change, negative = cytotoxic” value is 16.8% (inactive).

Consider `CC(C)NCC(O)c1ccc(NS(C)(=O)=O)cc1` (stereo not given), for which the “viability change, negative = cytotoxic” value was 0.644% [at 81.1 µM] (inactive).

`O=C1NC(=O)[C@@]2(CCOc3ccc(F)cc32)N1`: the “viability change, negative = cytotoxic” value is 3.86% (inactive).

In the case of `CCCCCOC(=O)CCCCC`, the “viability change, negative = cytotoxic” value was 11% (inactive).

For `Cc1cccc(C)c1NC(=O)C(C)N` (stereo not given), the “viability change, negative = cytotoxic” value was 14.5% (inactive).

On to `CC(C)(C)NCCNC(C)(C)C`, for which the “viability change, negative = cytotoxic” value was -5.49% (inactive).

As for `C=COCC1CCC(CO)CC1` (stereo not given), the “viability change, negative = cytotoxic” value was 1.21% (inactive).

As for `CCCCNC(=O)NCCCC`, the “viability change, negative = cytotoxic” value is 25.3% (inactive).

As to `NC(=O)c1ccc(N)cc1`, the “viability change, negative = cytotoxic” value was 9.34% (inactive).

On to `COc1c(N2C[C@@H]3CCCN[C@@H]3C2)c(F)cc2c(=O)c(C(=O)O)cn(C3CC3)c12`, for which the “viability change, negative = cytotoxic” value is 14.7% (inactive).

Take `NS(=O)(=O)c1ccc(C(=O)O)cc1`: the “viability change, negative = cytotoxic” value is 4.18% (inactive).

On to `O=C1CC2CC1C1CCCC21` (stereo not given), for which the “viability change, negative = cytotoxic” value is -28.4% (inactive).

As to `C[C@H](NC(CCc1ccccc1)C(=O)O)C(=O)N1CCC[C@H]1C(=O)O` (stereo not given in full), the “viability change, negative = cytotoxic” value was 10.4% (inactive).

With `O=C(CCCN1CCN(c2ccccn2)CC1)c1ccc(F)cc1`, the “viability change, negative = cytotoxic” value is -8.09% (inactive).
